These results are taken from PubChem BioAssay (NCATS).

Molecules are shown by their SMILES. Inconclusive results are not listed. Entries that show only a call come without a potency. Activity calls are given as the source filed them. The call rests on the fitted dose curve; in most records, active means well fitted inhibition curve with a large enough effect; inconclusive means small, poorly fitted or top-dose-only effect; inactive means flat fitted curve, though single readings scatter.

The assay relates to Zika virus NS2B-NS3 protease. Nature of the assay: Primary screen GU AMC qHTS for Zika virus inhibitors (AID 1347154). Further: nearly all actives have a fitted effect of over 70% in size. The note with it: Zika NS2B-NS3 unlinked protease, AMC fluorogenic substrate; series mostly up to 54.1 µM. An outline of the steps: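 Unlinked Zika NS2B hydrophilic domain/NS3 protease domain noncovalent complex (25 nM final) in 10 mM Tris-HCl pH 8.0, 0.01% Tween 20, with AMC peptide substrate. Fluorescence (ex 340, em 450 nm) change over 15 min, room temperature; percent inhibition fitted to 4-parameter Hill equation.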
On to `O=C1O[C@H](CO)[C@@H](O)[C@H](O)[C@H]1O`, for which the Potency result is “inactive”. As to `COc1cc(C(=O)N2CCOCC2)cc(OC)c1OC`, the Potency entry is “inactive”. Still for that read-out and setting: next, `CC(=O)CCC(=O)O`: “inactive”; `CC[N+](CC)(CC)CCOc1ccc(/C=C/c2ccccc2)cc1`: “inactive”. On to `O=c1cc(CO)occ1O`, for which the Potency entry is “inactive”. Still for that read-out and setting: next, `Nc1ccc(S(=O)(=O)Nc2ccc(Cl)nn2)cc1`: “inactive”. Turning to `CC(O)COc1ccccc1` (stereo unspecified), the Potency result is “inactive”. Still for that read-out and setting: next, `CCN(CC)CCNC(C(=O)OCCC(C)C)c1ccccc1` (stereo unspecified): “inactive”. Take `Cc1cc2c(cc1S(N)(=O)=O)S(=O)(=O)CCC2`: the Potency entry was “inactive”. Same read-out and setting: next, `CCCOC(=O)c1ccccc1`: “inactive”. `CCCCC/C(C=O)=C\c1ccccc1`: the Potency entry is “inactive”. For the molecule `N[C@@H](CSSC[C@H](N)C(=O)O)C(=O)O`, the activity change, negative = inhibition was 4.84% [at 0.59 µM] (inactive). Take `O=c1[nH]c(=O)c2[nH]c(=O)[nH]c2[nH]1`: the activity change, negative = inhibition is -2.36% [at 6.83 µM] (inactive). For the molecule `CC(C)(C)C(=O)NCCCC(=O)O`, the Potency result is “inactive”. For the molecule `COc1cc(C)c(Cc2cnc(N)nc2N)cc1OC`, the Potency result is “inactive”. On the same count and under the same terms, next, `O=Cc1ccccc1C=O`: “inactive”. Turning to `CC(COc1ccccc1)NC(C)C(O)c1ccc(O)cc1` (stereo unspecified), the Potency entry is “inactive”. On to `C[C@@H]1CC[C@@]2(OC1)O[C@H]1C[C@H]3[C@@H]4CC[C@H]5C[C@@H](O)CC[C@]5(C)[C@H]4CC(=O)[C@]3(C)[C@H]1[C@@H]2C`, for which the activity change, negative = inhibition is -4.75% [at 4.99 µM] (inactive). In the case of `O=C1OC(OC(=O)c2cccnc2Nc2cccc(C(F)(F)F)c2)c2ccccc21` (stereo unspecified), the Potency entry is “inactive”. The same measure, in the same setting: next, `CCCCOC(=O)c1ccc(O)cc1`: “inactive”; `CCN(CC)C(C)CN1c2ccccc2Sc2ccccc21` (stereo unspecified): “inactive”.
